Laboratory results as given in PubChem BioAssay AID1159580 (chemical genetic matrix, 2015).
Several values for one entry are separate records, joined by “and”; a condition that tells them apart may be missing. Equal entries are not always repeated. In all, about 5,500 compounds went through this assay and about 2,000 (36%) were called active. Inconclusive results (about 18%) are left out. Cut-off read from the data, not from the text of the source: active = normalized growth mostly below about 0.91 (no sharp cut-off); inconclusive = no clear call, values can overlap the other calls; inactive = mostly above about 0.92. This is one part of the list.

Experiment: chemical genetic growth profiling, strain panel (AID 1159580);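 note: tested at 20 µM; growth read once vehicle control cultures reached saturation at 30 °C; 1 = growth at the plate median or of vehicle wells; lower values mean less growth of the strain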
Conditions: S. cerevisiae deletion strains, growth OD

Measured: normalized growth

NCCSSCCN
inactive: locus YAL013W, strain DEP1, active compounds read low 1.01 | locus YAL021C, strain ccr4, active compounds read low 0.998 | locus YAL026C, strain drs2, active compounds read low 0.999 | locus YAL030W, strain snc1, active compounds read low 0.994 | locus YAL040C, strain CLN3, active compounds read low 1.02 | locus YBL061C, strain skt5, active compounds read low 0.997 | locus YBR009C, strain hhf1, active compounds read low 0.992 | locus YBR021W, strain FUR4, active compounds read low 1.01 | locus YBR023C, strain chs3, active compounds read low 0.991 | locus YBR171W, strain sec66, active compounds read low 0.988 | locus YBR229C, strain ROT2, active compounds read low 1 | locus YBR231C, strain swc5, active compounds read low 0.994 | locus YBR279W, strain paf1, active compounds read low 0.996 | locus YCL011C, strain gbp2, active compounds read low 1 | locus YCL016C, strain dcc1, active compounds read low 1 | locus YCL029C, strain bik1, active compounds read low 1.03 | locus YCL061C, strain MRC1 (second series), active compounds read low 1 | locus YCL069W, strain vba3, active compounds read low 0.997 | locus YCR088W, strain abp1, active compounds read low 0.991 | locus YDL005C, strain med2, active compounds read low 0.988 | locus YDL035C, strain GPR1, active compounds read low 1.01 | locus YDL040C, strain nat1, active compounds read low 0.996 | locus YDL074C, strain BRE1, active compounds read low 1.03 | locus YDL101C, strain DUN1, active compounds read low 1.03 | locus YDL134C, strain PPH21, active compounds read low 1.01 | locus YDL185W, strain tfp1, active compounds read low 1 | locus YDL192W, strain arf1, active compounds read low 1 | locus YDR001C, strain nth1, active compounds read low 0.992 | locus YDR069C, strain doa4, active compounds read low 0.983 | locus YDR101C, strain arx1, active compounds read low 1.01 | locus YDR137W, strain rgp1, active compounds read low 1.03 | locus YDR150W, strain NUM1, active compounds read low 1.01 | locus YDR159W, strain sac3, active compounds read low 1.01 | locus YDR162C, strain NBP2, active compounds read low 1.01 | locus YDR195W, strain ref2 0.975 | locus YDR297W, strain sur2, active compounds read low 1 | locus YDR318W, strain mcm21, active compounds read low 1.01 | locus YDR334W, strain swr1, active compounds read low 0.996 | locus YDR335W, strain msn5, active compounds read low 0.991 | locus YDR388W, active compounds read low 1.01 | locus YDR392W, strain spt3, active compounds read low 1.01 | locus YDR502C, strain sam2, active compounds read low 0.996 | locus YEL003W, strain gim4, active compounds read low 0.994 | locus YEL037C, strain rad23, active compounds read low 1 | locus YEL061C, strain CIN8 (second series), active compounds read low 0.989 | locus YEL061C, strain CIN8, active compounds read low 1 | locus YER002W, strain NOP16, active compounds read low 1.02 | locus YER015W, strain faa2, active compounds read low 1 | locus YER016W, strain bim1, active compounds read low 0.992 | locus YER110C, active compounds read low 1.01 | locus YER111C, strain swi4, active compounds read low 0.989 | locus YER155C, strain BEM2 (second series), active compounds read low 0.952 | locus YER155C, strain BEM2, active compounds read low 1.01 | locus YER167W, strain BCK2, active compounds read low 0.997 | locus YFR010W, strain ubp6, active compounds read low 0.994 | locus YGL078C, strain dbp3, active compounds read low 1 | locus YGL086W, strain mad1, active compounds read low 0.985 | locus YGL167C, strain pmr1, active compounds read low 0.993 | locus YGL173C, strain kem1, active compounds read low 0.99 | locus YGL227W, strain vid30, active compounds read low 0.99 | locus YGL240W, strain doc1, active compounds read low 0.978 | locus YGL248W, strain PDE1, active compounds read low 1 | locus YGL253W, strain hxk2, active compounds read low 0.995 | locus YGR078C, strain PAC10, active compounds read low 1.02 and 1 | locus YGR135W, strain pre9, active compounds read low 0.997 | locus YGR229C, strain SMI1, active compounds read low 0.982 | locus YGR252W, strain gcn5, active compounds read low 0.918 | locus YHR013C, strain ard1, active compounds read low 0.996 | locus YHR027C, strain rpn1, active compounds read low 0.997 | locus YHR030C, strain SLT2, active compounds read low 1 and 1.05 | locus YHR079C, strain IRE1 (second series), active compounds read low 1.02 | locus YHR079C, strain IRE1, active compounds read low 1.05 | locus YHR094C, strain hxt1, active compounds read low 1.01 | locus YHR129C, strain ARP1, active compounds read low 1.02 | locus YHR142W, strain chs7, active compounds read low 1.01 | locus YHR200W, strain rpn10, active compounds read low 1.01 | locus YIL066C, strain RNR3, active compounds read low 1.02 | locus YIL073C, strain SPO22, active compounds read low 1.02 | locus YIL125W, strain kgd1, active compounds read low 0.996 | locus YIR030C, strain dcg1, active compounds read low 1.01 | locus YJL092W, strain hpr5, active compounds read low 1 | locus YJL095W, strain BCK1 (second series), active compounds read low 0.989 | locus YJL095W, strain BCK1, active compounds read low 1.04 and 1.06 | locus YJL115W, strain asf1, active compounds read low 0.988 | locus YJL129C, strain trk1, active compounds read low 0.986 | locus YJL134W, strain LCB3, active compounds read low 1 | locus YJL154C, strain vps35, active compounds read low 0.993 | locus YJL164C, strain tpk1, active compounds read low 1.01 | locus YJL166W, strain qcr8, active compounds read low 0.989 | locus YJL168C, strain set2, active compounds read low 1.01 | locus YJL187C, strain SWE1 (second series), active compounds read low 1.03 | locus YJL187C, strain SWE1, active compounds read low 0.993 | locus YJR043C, strain POL32, active compounds read low 1.03 | locus YJR066W, strain TOR1, active compounds read low 0.918 | locus YJR075W, strain HOC1, active compounds read low 1.01
